# Laboratory results taken from PubChem BioAssay (EPA / NIEHS).
# “And” between values parts separate entries of the source, which are not always exact repeats. Identical values can stand only once. Results filed as inconclusive are left out. A structure can be active in one record and inactive in another. The source made the active and inactive calls. How the source made its calls: active means hit-call score of the fitted dose curve at least 0.9, where 1 is the maximum; inconclusive means response in the unintended direction; inactive means score below 0.9.
# Tests used:
# [1] = molecular target: Estrogen receptor (Homo sapiens) + Estrogen receptor beta (Homo sapiens) (UniProt P03372+Q92731); assay: OT_ER_ERaERb_1440: Odyssey Thera (OT) 24-hour HEK293T Protein-Complementation Assay for Estrogen Receptor-alpha/-beta Homodimer (AID 2283356);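 further: heteromer of ER alpha and ER beta binding domains; hits raise reporter fluorescence and both agonists and antagonists give an increase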
# Chain of Estrogen receptor (Homo sapiens) + Estrogen receptor beta (Homo sapiens) (P03372 whole entry, looked up, the tested form may be a part): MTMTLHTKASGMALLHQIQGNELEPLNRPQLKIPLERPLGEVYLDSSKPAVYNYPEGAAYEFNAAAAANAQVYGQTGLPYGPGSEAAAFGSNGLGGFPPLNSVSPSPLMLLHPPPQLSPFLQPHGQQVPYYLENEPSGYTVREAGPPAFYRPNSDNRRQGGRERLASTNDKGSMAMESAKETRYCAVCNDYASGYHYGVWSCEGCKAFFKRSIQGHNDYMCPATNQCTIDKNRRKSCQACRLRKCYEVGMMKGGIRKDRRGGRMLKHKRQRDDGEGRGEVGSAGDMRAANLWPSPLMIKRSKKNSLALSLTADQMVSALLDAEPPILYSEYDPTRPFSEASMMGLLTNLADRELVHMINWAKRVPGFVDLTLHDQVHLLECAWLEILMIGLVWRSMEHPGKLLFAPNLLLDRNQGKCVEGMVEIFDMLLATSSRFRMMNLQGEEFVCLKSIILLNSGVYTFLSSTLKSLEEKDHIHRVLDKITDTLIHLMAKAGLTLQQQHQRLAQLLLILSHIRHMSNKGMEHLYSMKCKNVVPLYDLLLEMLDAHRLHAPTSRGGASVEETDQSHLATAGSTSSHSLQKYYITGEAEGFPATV
# Chain of Estrogen receptor (Homo sapiens) + Estrogen receptor beta (Homo sapiens) (Q92731 whole entry, looked up, the tested form may be a part): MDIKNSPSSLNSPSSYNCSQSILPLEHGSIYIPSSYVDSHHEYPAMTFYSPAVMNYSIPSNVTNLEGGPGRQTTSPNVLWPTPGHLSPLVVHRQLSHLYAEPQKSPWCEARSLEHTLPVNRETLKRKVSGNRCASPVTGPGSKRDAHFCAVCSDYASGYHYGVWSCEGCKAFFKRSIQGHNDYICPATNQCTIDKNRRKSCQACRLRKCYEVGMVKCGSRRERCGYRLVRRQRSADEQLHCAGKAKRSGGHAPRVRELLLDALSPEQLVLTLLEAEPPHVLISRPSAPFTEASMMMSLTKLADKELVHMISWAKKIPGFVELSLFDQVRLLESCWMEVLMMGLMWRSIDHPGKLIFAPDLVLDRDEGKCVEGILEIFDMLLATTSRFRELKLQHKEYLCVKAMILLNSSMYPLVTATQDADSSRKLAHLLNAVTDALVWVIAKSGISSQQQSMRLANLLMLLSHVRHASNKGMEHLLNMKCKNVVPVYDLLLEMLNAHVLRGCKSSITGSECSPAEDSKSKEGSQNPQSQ
# How it was run: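 Fragment complementation between ER alpha (310-547) and ER beta (263-489) ligand-binding domains in HEK293T cells; signal read 24 h post-dosing by laser scanning cytometer. Gain of fluorescence relative to DMSO fitted.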
# [2] = molecular target: Estrogen receptor beta (Homo sapiens) (UniProt Q92731); assay: OT_ER_ERbERb_0480: Odyssey Thera (OT) 8-hour HEK293T Protein-Complementation Assay for Estrogen Receptor-beta/-beta Homodimer (AID 2283357);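 further: active means signal gain over DMSO baseline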
# Chain of Estrogen receptor beta (Homo sapiens) (Q92731 whole entry, looked up, the tested form may be a part): as above
# How it was run: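 Fluorescence gain from complemented reporter fragments on ER-beta LBD homodimer in HEK293T was quantified against DMSO controls after 8 h treatment, fixation in 4% formaldehyde and Draq5 staining.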
# [3] = molecular target: Nuclear receptor subfamily 1 group I member 2 (Homo sapiens) (UniProt O75469); assay: NVS_NR_hPXR: NovaScreen (NVS) Nuclear Receptor Binding Assay for human Pregnane X Receptor (PXR) (AID 2283365);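 further: a drop in FRET signal versus DMSO baseline means the compound binds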
# Chain of Nuclear receptor subfamily 1 group I member 2 (Homo sapiens) (O75469 whole entry, looked up): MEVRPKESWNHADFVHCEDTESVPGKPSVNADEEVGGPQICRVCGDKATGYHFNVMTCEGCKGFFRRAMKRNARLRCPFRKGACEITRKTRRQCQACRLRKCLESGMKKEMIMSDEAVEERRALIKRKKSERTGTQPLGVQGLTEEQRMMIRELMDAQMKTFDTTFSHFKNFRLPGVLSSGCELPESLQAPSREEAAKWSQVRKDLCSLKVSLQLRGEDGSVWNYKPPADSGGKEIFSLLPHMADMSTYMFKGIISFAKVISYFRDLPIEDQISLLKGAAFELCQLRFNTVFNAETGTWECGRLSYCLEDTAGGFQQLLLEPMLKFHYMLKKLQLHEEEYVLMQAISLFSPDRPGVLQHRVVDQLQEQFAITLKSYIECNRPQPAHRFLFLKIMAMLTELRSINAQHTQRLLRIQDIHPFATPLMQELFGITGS
# How it was run: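 Human PXR binding measured by TR-FRET in a cell-free format, 2 h exposure. Single-concentration duplicates at 25 uM preceded concentration-response retests of actives; endpoint fitted positively relative to DMSO, loss of signal indicating binding.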
# [4] = molecular target: guinea pig Sigma Receptor, Non-selective Binding, SIGMAR1 (gene 100135589) (UniProt Q60492); assay: NVS_OR_gSIGMA_NonSelective: NovaScreen (NVS) Nuclear Receptor Binding Assay for guinea pig Sigma Receptor, Non-selective Binding (AID 2283367)
# Chain of guinea pig Sigma Receptor, Non-selective Binding, SIGMAR1 (gene 100135589) (Q60492 whole entry, looked up): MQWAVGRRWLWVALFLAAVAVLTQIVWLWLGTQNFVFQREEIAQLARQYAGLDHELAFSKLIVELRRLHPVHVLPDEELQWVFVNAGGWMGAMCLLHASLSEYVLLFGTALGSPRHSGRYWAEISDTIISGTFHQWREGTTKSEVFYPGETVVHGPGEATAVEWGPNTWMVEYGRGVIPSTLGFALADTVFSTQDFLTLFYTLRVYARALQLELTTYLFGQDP
# How it was run: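 Test chemicals were screened in duplicate at 25 uM, then in concentration series if active, against radioligand binding to guinea pig brain membranes; filtration and scintillation counting at 1 h measured remaining bound ligand.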
# [5] = molecular target: Androgen Receptor/SRC-1 Co-activator, AR (gene 367) (UniProt P10275); assay: OT_AR_ARSRC1_0480: Odyssey Thera (OT) 8-hour HEK293T Protein-Complementation Assay for Androgen Receptor/SRC-1 Co-activator (AID 2283354);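 further: hits raise the complementation signal above DMSO so AC50 marks enhancers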
# How it was run: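 After 8 h dosing, stably expressing HEK293T cells with split-Venus AR/SRC-1 fusions were imaged (488, 635nm). The 488nm N/C ratio per image gave the endpoint, analysed in the positive direction against DMSO.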
# [6] = tested on: guinea pig Dopamine Transporter (DAT), gene 100714898; assay: NVS_TR_gDAT: NovaScreen (NVS) Transporter Assay for guinea pig Dopamine Transporter (DAT) (AID 2283369);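 further: active compounds lower bound radioligand signal relative to DMSO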
# How it was run: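 Radioligand displacement on membranes from guinea pig striatum, 2 h exposure, bound label counted by filtration and scintillation. Tested at 25 uM in duplicate, then actives in concentration series to 50 uM; DMSO as negative control.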
# [7] = molecular target: rat Mineralocorticoid Receptor (MR), Nr3c2 (gene 25672) (UniProt P22199); assay: NVS_NR_rMR: NovaScreen (NVS) Nuclear Receptor Binding Assay for rat Mineralocorticoid Receptor (MR) (AID 2283355)
# Chain of rat Mineralocorticoid Receptor (MR), Nr3c2 (gene 25672) (P22199 whole entry, looked up): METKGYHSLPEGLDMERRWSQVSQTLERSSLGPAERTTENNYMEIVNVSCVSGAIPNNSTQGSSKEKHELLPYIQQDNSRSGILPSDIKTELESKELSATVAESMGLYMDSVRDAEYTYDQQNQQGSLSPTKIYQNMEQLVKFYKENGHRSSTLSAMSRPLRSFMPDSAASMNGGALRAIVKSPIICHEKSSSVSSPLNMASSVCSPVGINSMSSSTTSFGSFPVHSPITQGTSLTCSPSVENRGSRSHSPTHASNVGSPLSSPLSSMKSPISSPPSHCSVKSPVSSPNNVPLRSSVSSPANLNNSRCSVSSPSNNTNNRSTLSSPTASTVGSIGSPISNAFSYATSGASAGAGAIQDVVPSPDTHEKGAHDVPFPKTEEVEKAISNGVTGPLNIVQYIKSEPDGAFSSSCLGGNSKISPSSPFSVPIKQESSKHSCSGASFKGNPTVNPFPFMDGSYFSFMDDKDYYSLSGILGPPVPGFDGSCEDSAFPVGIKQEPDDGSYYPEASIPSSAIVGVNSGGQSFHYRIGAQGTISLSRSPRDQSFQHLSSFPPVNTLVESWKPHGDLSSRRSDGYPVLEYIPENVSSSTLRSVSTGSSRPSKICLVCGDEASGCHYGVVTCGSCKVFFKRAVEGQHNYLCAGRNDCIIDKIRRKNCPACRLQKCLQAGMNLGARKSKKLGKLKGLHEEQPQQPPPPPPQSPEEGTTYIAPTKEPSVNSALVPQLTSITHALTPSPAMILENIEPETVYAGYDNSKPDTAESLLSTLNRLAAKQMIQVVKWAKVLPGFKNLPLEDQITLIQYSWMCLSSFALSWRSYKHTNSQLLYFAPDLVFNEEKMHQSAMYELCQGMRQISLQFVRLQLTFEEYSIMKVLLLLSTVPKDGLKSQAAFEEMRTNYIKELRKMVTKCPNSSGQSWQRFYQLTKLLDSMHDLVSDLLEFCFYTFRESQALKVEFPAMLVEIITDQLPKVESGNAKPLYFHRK
# How it was run: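 Single-concentration duplicate screen (25 uM) of radioligand binding in adrenalectomized rat brain supernatant; scintillation detection 24 h after dosing. Positive and negative controls ran on each plate, and confirmed actives went to concentration-response.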
# [8] = molecular target: PGR (gene 5241) (UniProt P06401); assay: NVS_NR_hPR: NovaScreen (NVS) Nuclear Receptor Binding Assay for human Progestron Receptor (PR) (AID 2283360);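 further: active means loss of bound radioligand signal versus DMSO baseline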
# Chain of PGR (gene 5241) (P06401 whole entry, looked up): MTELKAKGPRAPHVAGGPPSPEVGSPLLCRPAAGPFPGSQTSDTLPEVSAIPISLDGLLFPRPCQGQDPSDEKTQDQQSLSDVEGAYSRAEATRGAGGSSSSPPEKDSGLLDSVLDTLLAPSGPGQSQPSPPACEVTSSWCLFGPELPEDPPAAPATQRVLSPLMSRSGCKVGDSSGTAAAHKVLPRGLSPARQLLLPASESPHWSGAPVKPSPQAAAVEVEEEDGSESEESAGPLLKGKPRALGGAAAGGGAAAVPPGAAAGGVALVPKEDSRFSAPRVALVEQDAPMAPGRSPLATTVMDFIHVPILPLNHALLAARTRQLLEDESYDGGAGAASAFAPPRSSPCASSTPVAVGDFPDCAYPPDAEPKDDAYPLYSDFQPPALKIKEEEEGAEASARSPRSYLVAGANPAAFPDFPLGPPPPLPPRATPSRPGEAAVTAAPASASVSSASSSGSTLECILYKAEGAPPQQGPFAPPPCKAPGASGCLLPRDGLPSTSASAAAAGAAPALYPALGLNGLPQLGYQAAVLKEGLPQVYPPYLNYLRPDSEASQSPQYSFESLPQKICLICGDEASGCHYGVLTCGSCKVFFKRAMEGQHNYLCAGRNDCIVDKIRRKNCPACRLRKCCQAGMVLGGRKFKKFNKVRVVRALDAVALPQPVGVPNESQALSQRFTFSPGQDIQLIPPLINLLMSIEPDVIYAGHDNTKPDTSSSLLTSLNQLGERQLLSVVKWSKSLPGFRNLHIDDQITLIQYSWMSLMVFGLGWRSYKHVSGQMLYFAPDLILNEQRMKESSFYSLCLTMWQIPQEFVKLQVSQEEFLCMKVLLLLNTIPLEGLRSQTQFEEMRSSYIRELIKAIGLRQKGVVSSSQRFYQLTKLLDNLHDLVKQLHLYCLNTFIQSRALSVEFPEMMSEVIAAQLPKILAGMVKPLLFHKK
# How it was run: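 T47D-derived receptor preparation, cell-free, with tritiated or iodinated radioligand displacement measured by scintillation 18 h post-dosing. Single 25 uM duplicate screen, then concentration series; signal loss relative to DMSO.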
# [9] = molecular target: human Norepinephrine Transporter (NET), SLC6A2 (gene 6530) (UniProt P23975); assay: NVS_TR_hNET: NovaScreen (NVS) Transporter Assay for human Norepinephrine Transporter (NET) (AID 2283377);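 further: cell-free membrane protein extracted from CHO cells expressing human NET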;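 on AC50: displacement of radioligand from human NET seen as loss of scintillation signal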
# Chain of human Norepinephrine Transporter (NET), SLC6A2 (gene 6530) (P23975 whole entry, looked up): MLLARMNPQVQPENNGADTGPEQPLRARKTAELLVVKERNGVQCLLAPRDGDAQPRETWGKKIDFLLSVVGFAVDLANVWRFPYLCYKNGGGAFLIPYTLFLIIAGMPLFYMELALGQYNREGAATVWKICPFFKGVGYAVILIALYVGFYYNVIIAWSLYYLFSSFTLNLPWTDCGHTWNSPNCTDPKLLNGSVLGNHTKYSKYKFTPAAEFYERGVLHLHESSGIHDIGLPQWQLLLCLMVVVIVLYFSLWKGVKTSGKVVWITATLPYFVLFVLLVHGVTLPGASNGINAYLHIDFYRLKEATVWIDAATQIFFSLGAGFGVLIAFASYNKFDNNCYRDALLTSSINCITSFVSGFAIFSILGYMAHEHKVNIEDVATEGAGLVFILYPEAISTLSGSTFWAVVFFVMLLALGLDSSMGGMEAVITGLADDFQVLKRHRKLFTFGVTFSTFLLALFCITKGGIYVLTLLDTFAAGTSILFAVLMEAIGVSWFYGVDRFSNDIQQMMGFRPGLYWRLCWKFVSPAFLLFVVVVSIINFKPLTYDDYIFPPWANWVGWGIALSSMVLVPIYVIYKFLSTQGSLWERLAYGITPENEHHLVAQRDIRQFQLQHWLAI
# How it was run: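 In this cell-free binding screen, chemicals at 25 uM (duplicate) compete with a radioligand for CHO-derived human NET over 1 hour, with filter-based radiodetection.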
# [10] = molecular target: Retinoic acid receptor alpha (Homo sapiens) (UniProt P10276); assay: NVS_NR_hRARa_Agonist: NovaScreen (NVS) Nuclear Receptor Binding Assay for human Retinoic Acid Alpha Receptor Agonism (RAR) (AID 2283361)
# How it was run: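 Compounds screened at 25 uM, duplicate, then in concentration series if active. Detection: TR-FRET gain of signal versus DMSO after 2 h with cell-free extracted RARα.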
# [11] = molecular target: human Adenosine Transporter (Adot), SLC29A1 (gene 2030) (UniProt Q99808); assay: NVS_TR_hAdoT: NovaScreen (NVS) Transporter Assay for human Adenosine Transporter (Adot) (AID 2283368)
# Chain of human Adenosine Transporter (Adot), SLC29A1 (gene 2030) (Q99808 whole entry, looked up): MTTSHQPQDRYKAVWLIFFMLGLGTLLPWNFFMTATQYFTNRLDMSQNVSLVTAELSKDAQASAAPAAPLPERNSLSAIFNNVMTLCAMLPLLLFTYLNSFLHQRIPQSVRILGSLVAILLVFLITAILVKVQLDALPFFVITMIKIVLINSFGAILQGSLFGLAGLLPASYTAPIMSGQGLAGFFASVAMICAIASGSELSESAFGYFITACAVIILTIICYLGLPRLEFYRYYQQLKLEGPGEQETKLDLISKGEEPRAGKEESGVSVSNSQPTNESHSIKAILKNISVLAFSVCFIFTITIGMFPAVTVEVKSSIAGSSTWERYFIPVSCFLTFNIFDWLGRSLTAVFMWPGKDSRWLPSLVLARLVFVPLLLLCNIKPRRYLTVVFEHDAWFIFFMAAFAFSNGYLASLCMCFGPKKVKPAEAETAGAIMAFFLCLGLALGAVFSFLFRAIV
# How it was run: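 Binding displacement on U937 extracted protein, read 1 h post-dose by filtration and scintillation counting. Primary duplicate test at 25 uM, then singleton concentration series with 50 uM top; DMSO baseline.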
# [12] = molecular target: human Serotonin Transporter (SERT), SLC6A4 (gene 6532) (UniProt P31645); assay: NVS_TR_hSERT: NovaScreen (NVS) Transporter Assay for human Serotonin Transporter (SERT) (AID 2283372)
# How it was run: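 Human platelet membrane preparation; displacement of radioligand from serotonin transporter measured after 1 h by filtration and scintillation counting. Single 25 uM duplicate screen, then concentration series for actives, with DMSO as negative baseline.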
# [13] = molecular target: rat Serotonin Transporter (SERT), Slc6a4 (gene 25553) (UniProt P31652); assay: NVS_TR_rSERT: NovaScreen (NVS) Transporter Assay for rat Serotonin Transporter (SERT) (AID 2283375)
# How it was run: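 Radioligand binding with competitive displacement on rat forebrain membrane preparations, counted by filtration and scintillation after 1 h. Primary single-point duplicates at 25 uM; active chemicals followed up in concentration-response. DMSO served as baseline.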
# [14] = molecular target: Norway rat Vesicular Monoamine Transporter (VMAT2), neurotransmitter transporter, Slc18a2 (gene 25549) (UniProt Q01827); assay: NVS_TR_rVMAT2: NovaScreen (NVS) Transporter Assay for Norway rat Vesicular Monoamine Transporter (VMAT2), neurotransmitter transporter (AID 2283376);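 further: actives lower the bound radioligand signal below the DMSO level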
# How it was run: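 Binding endpoint from rat forebrain tissue, cell-free; 1 h incubation; filtered radioligand counted; 25 uM duplicate primary then dose series; DMSO negative control.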
# [15] = molecular target: Glucocorticoid receptor (Homo sapiens) (UniProt P04150); assay: NVS_NR_hGR: NovaScreen (NVS) Nuclear Receptor Binding Assay for human Glucocorticoid Receptor (GR) (AID 2283363);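 on AC50: activity is loss of specific radioligand binding signal relative to DMSO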
# How it was run: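 Single-readout cell-free binding: radioligand plus extracted receptor, 16-hour dosing, filter radiodetection; 25 uM duplicate primary, concentration series secondary.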
# [16] = molecular target: Retinoic acid receptor alpha (Homo sapiens) (UniProt P10276); assay: NVS_NR_hRAR_Antagonist: NovaScreen (NVS) Nuclear Receptor Binding Assay for human Retinoic Acid Alpha Receptor Antagonism (RAR) (AID 2283358)
# How it was run: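 Chemicals were first tested in duplicate at 25 uM, then actives in concentration series, in a cell-free TR-FRET antagonist binding format. Measurements were taken 2 hours after dosing and loss of signal was evaluated against DMSO controls.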
# [17] = molecular target: human Peroxisome Proliferator-activated Receptor alpha (PPARa), PPARA (gene 5465) (UniProt Q07869); assay: NVS_NR_hPPARa: NovaScreen (NVS) Nuclear Receptor Binding Assay for human Peroxisome Proliferator-activated Receptor alpha (PPARa) (AID 2283359);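 further: activity means loss of TR-FRET signal versus DMSO baseline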
# How it was run: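 One-hour incubation, cell-free extracted protein, TR-FRET binding readout; signal loss vs DMSO scored. Screen: 25 uM duplicates, confirmatory dose series for actives.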
# [18] = tested on: rat Norepinephrine Transporter (NET), gene 83511; assay: NVS_TR_rNET: NovaScreen (NVS) Transporter Assay for rat Norepinephrine Transporter (NET) (AID 2283373)
# How it was run: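 Competitive radioligand displacement at the rat NET using forebrain membrane preparations, 1 h incubation, filter-based scintillation readout. Primary testing in duplicate at a single 25 uM concentration; confirmed actives retested across concentrations.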
compound,measurement,setting,value
ClC1=C(Cl)C2(Cl)C3C(Cl)C=CC3C1(Cl)C2(Cl)Cl (stereo unspecified),outcome,[1],inactive
same,outcome,[2],inactive
N#CC(Br)Br,outcome,[1],inactive
same,outcome,[2],inactive
CCCCCCCCCCCCCN1CC(C)OC(C)C1 (stereo unspecified),outcome,[1],inactive
same,outcome,[2],inactive
same,outcome,[3],inactive
same,AC50,[4],0.0622 µM (active)
CC(C)N(Cc1ccccc1)C(=O)C(C)(C)C,outcome,[5],inactive
same,AC50,[2],50 µM (active)
same,AC50,[6],13.7 µM (active)
Cc1ccc([N+](=O)[O-])cc1,outcome,[1],inactive
same,outcome,[2],inactive
c1ccc(C2CO2)cc1 (stereo unspecified),outcome,[7],inactive
same,outcome,[8],inactive
Nc1cc(Cl)cc(C(=O)O)c1Cl,outcome,[2],inactive
Nc1ccc([N+](=O)[O-])cc1,outcome,[5],inactive
same,outcome,[2],inactive
same,outcome,[8],inactive
same,outcome,[9],inactive
O=C1CCCO1,outcome,[5],inactive
same,outcome,[2],inactive
C[C@]12C=CC3=C4CCC(=O)C=C4CC[C@H]3[C@@H]1CC[C@@H]2O,AC50,[7],69.1 nM (active) and 245 nM (active)
same,AC50,[2],370 nM (active) and 12.5 µM (active)
same,outcome,[2],inactive
same,AC50,[8],0.00382 µM (active)
same,AC50,[10],19.6 µM (active) [middle of 4 runs]
same,AC50,[11],35.2 µM (active)
same,outcome,[12],inactive
same,AC50,[13],5.68 µM (active)
same,AC50,[14],13.3 µM (active)
CCCCCOC(=O)c1ccccc1C(=O)OCCCCC,AC50,[1],42 µM (active)
same,AC50,[2],29.9 µM (active)
same,outcome,[15],inactive
same,outcome,[6],inactive
CCNS(=O)(=O)C(F)(F)C(F)(F)C(F)(F)C(F)(F)C(F)(F)C(F)(F)C(F)(F)C(F)(F)F,outcome,[5],inactive
same,outcome,[16],inactive
same,outcome,[17],inactive
same,outcome,[3],inactive
same,outcome,[11],inactive
Clc1ccc(C(c2ccc(Cl)cc2)C(Cl)(Cl)Cl)cc1,AC50,[2],12.7 µM (active)
[Cl-].[Cl-].[Hg+2],outcome,[1],inactive
same,outcome,[2],inactive
same,AC50,[15],8.46 µM (active)
same,AC50,[11],5.1 µM (active)
same,AC50,[6],44.2 µM (active)
same,AC50,[13],25 µM (active)
same,AC50,[9],0.372 µM (active)
O=C(Nc1ccccc1)c1ccccc1I,outcome,[5],inactive
same,outcome,[1],inactive
same,AC50,[6],12.8 µM (active)
same,AC50,[9],11.2 µM (active)
CCCCC(CC)COC(=O)c1ccc(C(=O)OCC(CC)CCCC)c(C(=O)OCC(CC)CCCC)c1 (stereo unspecified),outcome,[5],inactive
same,outcome,[3],inactive
CC(C)COC(=O)c1ccccc1C(=O)OCC(C)C,AC50,[1],31.1 µM (active)
same,AC50,[2],25.9 µM (active)
same,outcome,[17],inactive
CO[C@@H]1[C@H](OC(=O)NC(=O)CCl)CC[C@]2(CO2)[C@H]1[C@@]1(C)O[C@@H]1CC=C(C)C,AC50,[5],20.1 µM (active)
same,outcome,[1],inactive
same,outcome,[2],inactive
C[N+](C)(C)CC1CO1 (stereo unspecified),outcome,[5],inactive
same,outcome,[1],inactive
same,outcome,[2],inactive
same,outcome,[3],inactive
CC(C)(O)c1cnn2c(-c3ccc(F)c(-c4c(F)cccc4C#N)c3)cnc2n1,outcome,[5],inactive
same,AC50,[2],95.8 µM (active)
CNC(=O)Oc1cccc2c1OC(C)(C)C2,outcome,[5],inactive
same,outcome,[1],inactive
same,outcome,[2],inactive
Nc1ccc(N=Nc2ccccc2)cc1,AC50,[1],39.4 µM (active)
same,AC50,[2],34.6 µM (active)
same,AC50,[6],15 µM (active)
same,AC50,[9],9.76 µM (active)
COC(=O)Nc1nc2ccccc2[nH]1,outcome,[5],inactive
same,outcome,[2],inactive
CC(O)CCO (stereo unspecified),outcome,[2],inactive
CN(C)c1ccc(C(=O)c2ccc(N(C)C)cc2)cc1,outcome,[7],inactive
same,outcome,[2],inactive
same,outcome,[3],inactive
CCCCCCCCn1sccc1=O,outcome,[1],inactive
same,outcome,[2],inactive
same,AC50,[15],7.16 µM (active)
same,AC50,[11],16.6 µM (active)
OCCOCCO,outcome,[1],inactive
same,outcome,[2],inactive
same,outcome,[3],inactive
Clc1ccccc1Cl,outcome,[2],inactive
CCC[CH2][Sn]([Cl])([CH2]CCC)[CH2]CCC,outcome,[7],inactive
same,AC50,[17],0.0235 µM (active)
same,AC50,[8],2.92 µM (active)
same,AC50,[15],0.726 µM (active)
same,AC50,[11],34.6 µM (active)
same,AC50,[6],11.1 µM (active)
same,AC50,[12],11.2 µM (active)
same,AC50,[18],14.4 µM (active)
same,AC50,[13],8.54 µM (active)
same,AC50,[9],0.361 µM (active)
O=[N+]([O-])C(Br)(CO)CO,AC50,[5],72.1 µM (active)
same,outcome,[1],inactive
same,outcome,[2],inactive
same,outcome,[17],inactive
same,AC50,[11],25 µM (active)
same,outcome,[9],inactive
ClCCOCCCl,outcome,[2],inactive
OCCCBr,outcome,[1],inactive
same,outcome,[2],inactive
